# Test results reported in PubChem BioAssay (NCATS).
# Results filed as inconclusive are left out. Where a call stands in place of a potency, no number is given. The source made the active and inactive calls. Calls follow the shape of the dose curve; as a rule, active = well fitted curve in the direction sought with a large enough effect; inconclusive = small, poorly fitted or top-dose-only effect, or another doubt; inactive = no such curve, though single readings can be large; an effect the other way counts as inactive or inconclusive.
# Experiments:
# [1] = biological target: Aldehyde dehydrogenase, mitochondrial (Homo sapiens) (UniProt P05091); assay: qHTS for Inhibitors of the Aldehyde Dehydrogenase Family (ALDH2) Primary screen (AID 2061308); also: nearly all actives have a fitted effect of over 55% in size
# [2] = biological target: Retinaldehyde dehydrogenase 3 (Homo sapiens) (UniProt P47895); assay: qHTS for Inhibitors of the Aldehyde Dehydrogenase Family (ALDH1A3) Primary screen (AID 2061315)
Structure (SMILES),Potency [1],Potency [2]
C=CCNc1oc(-c2cccc(F)c2)nc1C#N,inactive,inactive
COc1ccc2nc(-c3ccc(C#N)cc3)sc2c1,inactive,inactive
NC(=O)C1CCN(c2nc(-c3ccc4c(c3)CCO4)cs2)CC1,inactive,inactive
NC(=O)C1CCN(c2nc(-c3cccc([N+](=O)[O-])c3)cs2)CC1,inactive,inactive
O=C(CCc1ccccc1)Nc1ncnc2c1C(c1ccccc1)c1c(ccc3ccccc13)O2 (stereo unspecified),inactive,inactive
O=Cc1ccc(N2CCN(S(=O)(=O)c3ccc4c(c3)CC(=O)N4)CC2)cc1,inactive,inactive
O=C(Cn1nc(-c2ccccc2)ccc1=O)NCCc1ccccc1,inactive,inactive
COc1cccc(C2c3c(ncn(-c4cccc(F)c4)c3=N)Oc3ccc4ccccc4c32)c1 (stereo unspecified),inactive,inactive
NC(=O)C1CCN(c2nc(-c3ccc(Br)cc3)cs2)CC1,inactive,inactive
NNC(=O)C(C(=O)OCc1ccccc1)c1ccccc1 (stereo unspecified),inactive,inactive
COc1cc(F)c(S(=O)(=O)N2CCCN(S(=O)(=O)c3ccc4c(c3)OCCO4)CC2)c(F)c1,inactive,inactive
CC1(C)CCc2cc(S(=O)(=O)N3CCN(S(=O)(=O)c4c(F)cccc4F)CC3)ccc2O1,inactive,inactive
CCOC(=O)c1nnc(N[S+](=O)([O-])c2ccc(NC(=O)Cc3ccc(Cl)c(Cl)c3)cc2)s1,inactive,inactive
Cc1cc2c(s1)c1c(C)nn(Cc3ccccc3F)c(=O)c1n2C,inactive,inactive
Cc1c(P(=S)(c2ccccc2)c2ccccc2)c2ccccc2n1CCCc1ccccc1,inactive,inactive
COc1cccc(C2=Nn3c(nnc3-c3ccc(OC)c(OC)c3)SC2)c1,inactive,inactive
Cc1ccc(OCCn2c(CCNC(=O)C3CCCC3)nc3ccccc32)cc1,inactive,inactive
CC12CCC3C1C(c1c(cc(O)c(C(=O)c4ccccc4)c1O)O2)C3(C)C (stereo unspecified),inactive,inactive
